Measurements from PubChem BioAssay.
For part of these data: Entries with a potency or affinity are not part of this list. Active and inactive are the calls of the source. Unless noted, how the calls were made is not given here.

How the values were obtained:
[1] = antimalarial activity against Dd2 strain (AID 2302;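 active means growth inhibition above 50% at the single 2 µM test dose, taken to imply half-maximal potency below 2 µM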;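 further: 0% = DMSO untreated growth and 100% = chloroquine plus artemisinin killed control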); conditions: P. falciparum Dd2 in RBCs, LDH growth readout, 72 h; at 2 µM; active compounds read high
[2] = human hepatoma cell viability loss – ATP luminescence, cytotoxicity control for P. falciparum antimalarial project, primary screen (AID 2303;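 active means inhibition above 50%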;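 further: 0% = DMSO wells and 100% = digitonin-killed cells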); conditions: HepG2 viability, 24-48 h, at 10 µM, active compounds read high
[3] = biological target: L-lactate dehydrogenase (Plasmodium falciparum (isolate CDC / Honduras)) (UniProt Q27743); assay: PfLDH activity inhibition – cell lysate, 3D7 strain, counter-screen for P. falciparum growth inhibition project (AID 2304);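 further: 0% = vehicle and 100% = reference inhibitor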; conditions: P. falciparum 3D7 crude extract, LDH APAD/NBT absorbance; at 2 µM; active compounds read high
Sequence of L-lactate dehydrogenase (Plasmodium falciparum (isolate CDC / Honduras)) (Q27743 whole entry, looked up): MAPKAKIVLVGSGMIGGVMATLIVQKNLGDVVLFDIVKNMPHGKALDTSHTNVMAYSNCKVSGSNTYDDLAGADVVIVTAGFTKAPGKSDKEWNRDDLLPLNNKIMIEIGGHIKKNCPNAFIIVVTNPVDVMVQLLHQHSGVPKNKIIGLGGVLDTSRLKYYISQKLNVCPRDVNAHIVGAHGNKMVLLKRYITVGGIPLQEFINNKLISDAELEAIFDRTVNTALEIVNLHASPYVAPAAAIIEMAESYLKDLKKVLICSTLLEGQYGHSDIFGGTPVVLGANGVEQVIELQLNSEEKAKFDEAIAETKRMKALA

[4] = inhibition of 3D7 malaria parasite growth – strain 3D7 (AID 2306);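 further: 0% = DMSO wells and 100% = chloroquine plus artemisinin control wells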; conditions: P. falciparum 3D7 erythrocytic growth, LDH absorbance, 72 h; at 2 µM; active compounds read high
[5] = biological target: Calcium-dependent protein kinase 1 (Plasmodium falciparum (isolate 3D7)) (UniProt P62344); assay: PfCDPK1 kinase inhibitors, biochemical, TCAMS library (AID 1159585; cut-off not given, nearly all actives have IC50 up to about 0.98 µM;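 further: inhibitors leave more ATP so luminescence rises with inhibition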); conditions: recombinant PfCDPK1, Kinase-Glo ATP depletion luminescence
Sequence of Calcium-dependent protein kinase 1 (Plasmodium falciparum (isolate 3D7)) (P62344 whole entry, looked up): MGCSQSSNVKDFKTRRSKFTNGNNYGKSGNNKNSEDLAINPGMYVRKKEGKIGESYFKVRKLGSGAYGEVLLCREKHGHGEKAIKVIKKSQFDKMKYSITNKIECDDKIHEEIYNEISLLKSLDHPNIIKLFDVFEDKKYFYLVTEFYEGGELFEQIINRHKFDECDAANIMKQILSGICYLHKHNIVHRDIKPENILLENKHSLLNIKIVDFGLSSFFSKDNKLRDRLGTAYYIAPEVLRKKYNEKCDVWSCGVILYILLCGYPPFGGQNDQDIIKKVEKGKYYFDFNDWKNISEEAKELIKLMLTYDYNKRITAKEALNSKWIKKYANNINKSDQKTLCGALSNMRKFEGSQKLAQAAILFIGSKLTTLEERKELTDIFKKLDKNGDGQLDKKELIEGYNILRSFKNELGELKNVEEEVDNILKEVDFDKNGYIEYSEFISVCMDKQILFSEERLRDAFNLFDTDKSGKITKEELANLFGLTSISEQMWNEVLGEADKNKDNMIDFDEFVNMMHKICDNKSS

[6] = biological target: Plasmodium falciparum protein kinase 6 (PK6, PF3D7_1337100) (UniProt Q8IDW1); assay: PfPK6 kinase inhibitors, biochemical, TCAMS library (AID 1159586); conditions: recombinant PfPK6, Kinase-Glo ATP depletion luminescence
Sequence of Plasmodium falciparum protein kinase 6 (PK6, PF3D7_1337100) (Q8IDW1 1-305): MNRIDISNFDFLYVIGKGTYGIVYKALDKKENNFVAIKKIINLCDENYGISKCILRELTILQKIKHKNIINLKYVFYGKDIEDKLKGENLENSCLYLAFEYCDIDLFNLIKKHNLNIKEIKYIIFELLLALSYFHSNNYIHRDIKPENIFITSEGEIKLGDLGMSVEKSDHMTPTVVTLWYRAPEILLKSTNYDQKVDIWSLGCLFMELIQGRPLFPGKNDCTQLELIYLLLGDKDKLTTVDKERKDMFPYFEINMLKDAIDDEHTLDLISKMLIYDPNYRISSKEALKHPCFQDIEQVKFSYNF

[7] = biological target: Protein kinase 7 (PK7), Plasmodium falciparum 3D7 (PF3D7_0213400) (UniProt Q7YTF7); assay: inhibition of Plasmodium PK7 catalytic activity – biochemical, TCAMS antimalarial set, Kinase-Glo luminescence (AID 1159587); conditions: recombinant PfPK7, Kinase-Glo ATP depletion luminescence
Sequence of Protein kinase 7 (PK7), Plasmodium falciparum 3D7 (PF3D7_0213400) (Q7YTF7 1-343): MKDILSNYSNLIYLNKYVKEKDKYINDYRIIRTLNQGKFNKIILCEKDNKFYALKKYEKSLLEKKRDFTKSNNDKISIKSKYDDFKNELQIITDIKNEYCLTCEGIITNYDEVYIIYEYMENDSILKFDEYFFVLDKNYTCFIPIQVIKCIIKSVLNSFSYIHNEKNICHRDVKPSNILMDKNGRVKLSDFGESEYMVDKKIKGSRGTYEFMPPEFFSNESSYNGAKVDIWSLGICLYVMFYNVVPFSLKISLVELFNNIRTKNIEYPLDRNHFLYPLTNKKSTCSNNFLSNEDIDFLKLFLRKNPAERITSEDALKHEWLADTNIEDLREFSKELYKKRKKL

[8] = biological target: Calcium-dependent protein kinase 4 (Plasmodium falciparum (isolate 3D7)) (UniProt Q8IBS5); assay: PfCDPK4 kinase inhibitors, biochemical, TCAMS library (AID 1159588; cut-off not given, nearly all actives have IC50 up to about 0.91 µM); conditions: recombinant PfCDPK4, Kinase-Glo ATP depletion luminescence
Sequence of Calcium-dependent protein kinase 4 (Plasmodium falciparum (isolate 3D7)) (Q8IBS5 whole entry, looked up): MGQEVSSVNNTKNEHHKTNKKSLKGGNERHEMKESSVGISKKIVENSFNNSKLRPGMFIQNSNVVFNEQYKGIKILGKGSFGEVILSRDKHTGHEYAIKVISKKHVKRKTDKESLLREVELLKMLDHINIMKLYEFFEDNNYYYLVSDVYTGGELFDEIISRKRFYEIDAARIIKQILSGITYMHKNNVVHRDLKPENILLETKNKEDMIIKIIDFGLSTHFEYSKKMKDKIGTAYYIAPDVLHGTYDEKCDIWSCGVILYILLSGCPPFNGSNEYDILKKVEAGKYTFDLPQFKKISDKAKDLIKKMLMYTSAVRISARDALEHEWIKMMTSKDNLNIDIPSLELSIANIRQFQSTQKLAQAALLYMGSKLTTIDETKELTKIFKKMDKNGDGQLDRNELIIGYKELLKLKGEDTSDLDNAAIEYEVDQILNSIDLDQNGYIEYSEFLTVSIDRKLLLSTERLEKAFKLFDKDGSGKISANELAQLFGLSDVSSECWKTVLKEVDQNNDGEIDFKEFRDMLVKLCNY

SMILES | growth inhibition [1] | inhibition [2] | inhibition [3] | growth inhibition [4] | outcome [5] | outcome [6] | outcome [7] | outcome [8]
CC(Cc1ccc(OCCN2CCN(c3ccc(Cl)cc3)CC2)cc1)NCC(O)c1cccc(C(F)(F)F)c1 (stereo not drawn) | 96% (active) | 97% (active) | 1% (inactive) | 99% (active) | inactive | inactive | inactive | inactive
CN1CCN(c2ccc3nc(-c4ccc(Cc5cc(Cl)ccc5OCc5ccccc5)o4)[nH]c3c2)CC1 | 79% (active) | 27% (inactive) | 2% (inactive) | 102% (active) | inactive | inactive | inactive | inactive
COc1ccc(-c2cn3c(C(=O)Nc4ccccc4Cl)c(-c4ccccc4)c4c3n2CCCC4)cc1 | 1% (inactive) | 7% (inactive) | -4% (inactive) | 100% (active) | inactive | inactive | inactive | inactive
Nc1nc2c(ncn2COC2COP(=O)(O)OC2)c(=O)[nH]1 (stereo not drawn) | 54% (active) | 7% (inactive) | 7% (inactive) | 81% (active) | inactive | inactive | inactive | inactive
CC(C)CCn1c(Sc2ccc([N+](=O)[O-])cc2C(F)(F)F)nnc1-c1ccccc1Cl | 43% (inactive) | -5% (inactive) | 6% (inactive) | 99% (active) | inactive | inactive | inactive | inactive
COc1ccc(CCN(C)CCCCc2ccc(NC(=O)c3cccc4c(=O)c5cc(F)ccc5sc34)cc2)cc1OC | 49% (inactive) | 98% (active) | 0% (inactive) | 96% (active) | inactive | inactive | inactive | inactive
O=C(CSc1nn(-c2ccccc2)c(=S)s1)c1c[nH]c2ccccc12 | 68% (active) | -7% (inactive) | -1% (inactive) | 93% (active) | inactive | inactive | inactive | inactive
COc1ccc(CNC2CCN(C)CC2)cc1-c1ccc(S(=O)(=O)NCCc2ccccn2)s1 | 12% (inactive) | 6% (inactive) | 3% (inactive) | 100% (active) | inactive | inactive | inactive | inactive
Cc1nn(CC(O)Cn2c3ccc(Br)cc3c3cc(Br)ccc32)c(C)c1Br (stereo not drawn) | 81% (active) | 4% (inactive) | 1% (inactive) | 98% (active) | inactive | inactive | inactive | inactive
O=C(Nc1ccc(Cn2ncc(N3CCCNCC3)c(Cl)c2=O)cc1)Nc1cc(F)cc(C(F)(F)F)c1 | 44% (inactive) | 35% (inactive) | 4% (inactive) | 101% (active) | inactive | inactive | inactive | inactive
c1ccc2c(c1)CN(Cc1cc3ccccc3[nH]1)CC1(CCN(Cc3c[nH]c4cnccc34)CC1)O2 | 62% (active) | 27% (inactive) | -3% (inactive) | 101% (active) | inactive | inactive | inactive | inactive
COc1cc2nc(NCCn3nc(C)cc3C)nc(NCCc3ccccc3)c2cc1OC | 100% (active) | 28% (inactive) | -3% (inactive) | 103% (active) | inactive | inactive | inactive | inactive
O=C(Nc1cccc(-c2cccc(-c3nc4ccccc4[nH]3)c2)c1)c1ccoc1 | 36% (inactive) | 19% (inactive) | 5% (inactive) | 85% (active) | inactive | inactive | inactive | inactive
Cc1cc(C=C2SC(=Nc3ccccc3)N(C3CCCC3)C2=O)c(C)n1-c1ccc(Cl)cc1 | 70% (active) | -8% (inactive) | -1% (inactive) | 100% (active) | inactive | inactive | inactive | inactive
CC(C)NCc1cccc(-c2ccc(-c3nc4ccc(C(F)(F)F)cc4[nH]3)cc2)c1 | 96% (active) | 7% (inactive) | -6% (inactive) | 99% (active) | inactive | inactive | inactive | inactive
COc1ccc(CCN2CCC(NCc3cccc(N(C)C)c3)CC2)cc1 | 7% (inactive) | 18% (inactive) | 2% (inactive) | 98% (active) | inactive | inactive | inactive | inactive
Cn1nc(-c2cccc(CN[C@@H]3CCc4ccc(O)cc43)c2)c2cnc(NC3CCCC3)nc21 | 76% (active) | 6% (inactive) | -2% (inactive) | 100% (active) | inactive | inactive | inactive | inactive
CS(=O)(=O)CCNCc1cccc(-c2cc3c(Nc4ccc(OCc5cccc(F)c5)c(Cl)c4)ncnc3s2)c1 | 97% (active) | 5% (inactive) | 1% (inactive) | 101% (active) | inactive | inactive | inactive | inactive

SMILES | growth inhibition [1] | inhibition [2] | inhibition [3] | growth inhibition [4] | outcome [5] | outcome [6] | outcome [7] | outcome [8]
CCc1c(CCNCCCCCNCCc2ccc(OC)c(OC)c2CC)ccc(OC)c1OC | 1% (inactive) | 59% (active) | -1% (inactive) | 101% (active) | inactive | inactive | inactive | inactive
CCC(C)c1ccc(NC(=O)c2ccc(S(=O)(=O)Nc3ccc(OC)c(N4CCN(CC5CC5)CC4)c3)cc2)cc1 (stereo not drawn) | 17% (inactive) | 24% (inactive) | -2% (inactive) | 94% (active) | inactive | inactive | inactive | inactive
CC(C)CCn1c(Sc2ccc(C#N)c([N+](=O)[O-])c2)nnc1-c1ccc(N(C)C)cc1 | 96% (active) | 11% (inactive) | 3% (inactive) | 97% (active) | inactive | inactive | inactive | inactive
COC(=O)COc1cc(C(=O)NCCCCN2CCC(c3ccc4c(c3OC)CCCC4)CC2)ccc1-c1ccc(Cl)cc1 | 21% (inactive) | 32% (inactive) | 2% (inactive) | 97% (active) | inactive | inactive | inactive | inactive
COc1ccc2c(NN=Cc3ccccc3)ccnc2c1 | 98% (active) | 18% (inactive) | -5% (inactive) | 101% (active) | inactive | inactive | inactive | inactive
O=C(Nc1ccc(OC2CCN(Cc3ccc(F)cc3)CC2)c(Cl)c1)c1cccs1 | 96% (active) | 7% (inactive) | -1% (inactive) | 95% (active) | inactive | inactive | inactive | inactive
CCN(CC)CCN(Cc1ccc(-c2ccc(C(F)(F)F)cc2)cc1)C(=O)Cn1c(CCc2ccccc2F)nc(=O)c2ccccc21 | 54% (active) | 39% (inactive) | -1% (inactive) | 95% (active) | inactive | inactive | inactive | inactive
COc1cc(NC(=O)/C=C/c2cccc3cc[nH]c23)ccc1OCCN(C(C)C)C(C)C | 51% (active) | 11% (inactive) | 5% (inactive) | 99% (active) | inactive | inactive | inactive | inactive
CCN1C(=O)C(CC(=O)Nc2cccc(Cl)c2)N(Cc2ccc(OC)c(OC)c2)C1=S (stereo not drawn) | 68% (active) | 13% (inactive) | -8% (inactive) | 100% (active) | inactive | inactive | inactive | inactive
C=Cc1ccccc1C1(O)CCN(CCCCNC(=O)c2ccc(-c3ccc(C#N)cc3)cc2)CC1 | 64% (active) | 27% (inactive) | 0% (inactive) | 88% (active) | inactive | inactive | inactive | inactive
Cc1cccc(Cl)c1Nc1nnc(-c2cccc(C(=O)NC[C@@H]3CC[C@H]4C[C@@H]3C4(C)C)c2)o1 | 69% (active) | 2% (inactive) | -3% (inactive) | 85% (active) | inactive | inactive | inactive | inactive
Clc1ccc(OCCC2CCN(CCCCCCCN3CCC(CCOc4ccc(Cl)c(Cl)c4)CC3)CC2)cc1Cl | 82% (active) | 100% (active) | -5% (inactive) | 99% (active) | inactive | inactive | inactive | inactive
CCN(CC)CCN(Cc1ccc(-c2ccc(C(F)(F)F)cc2)cc1)C(=O)Cn1cc(CCCCc2cccc(F)c2F)c(=O)c2ccccc21 | 22% (inactive) | 18% (inactive) | -5% (inactive) | 90% (active) | inactive | inactive | inactive | inactive
COc1cc(NC(=O)c2ccc(-c3ccccc3)cc2)ccc1OCCCN1CCC(c2ccccc2)CC1 | 30% (inactive) | 46% (inactive) | 2% (inactive) | 103% (active) | inactive | inactive | inactive | inactive
COc1ccc(-c2nonc2NC(=O)c2ccc(C(C)(C)C)cc2)cc1OC | 73% (active) | -3% (inactive) | -2% (inactive) | 99% (active) | inactive | inactive | inactive | inactive
C[C@@H](COc1ccccc1)NCC(O)c1ccc([N+](=O)[O-])c(OCc2ccccc2)c1 (stereo partly drawn) | 64% (active) | 5% (inactive) | 7% (inactive) | 93% (active) | inactive | inactive | inactive | inactive
O=C(N[C@@H](CC1CCCCC1)C(=O)NC1CCCc2ccccc21)c1ccc(O)c(-c2cccc(C(F)(F)F)c2)c1 (stereo partly drawn) | 99% (active) | -4% (inactive) | 5% (inactive) | 100% (active) | inactive | inactive | inactive | inactive
CCc1c(CCNCCCCCCNCCc2ccc3c(c2C)OCO3)ccc2c1OCO2 | 7% (inactive) | 59% (active) | 7% (inactive) | 101% (active) | inactive | inactive | inactive | inactive
